KB-3-1 tox = KB-3-1 parental cell cytotoxicity; KB-3-1 viability, CellTiter-Glo ATP luminescence, 72 h; Potency, µM (highest dose often 46.1 µM), usual class: cytotoxic; 400,000 compounds, 1.4% hits; AID 1347075; note: % is set by controls: 0 for no effect and ±100 for the full control effect; nearly all actives have a fitted effect of over 60% in size
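Multi-concentration cytotoxicity screen in KB-3-1 cells grown in DMEM lacking phenol red with 10% FBS. After 72 h at 37 °C with compound, ATP-dependent luminescence was recorded.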
KB-V1 cytotox = kills drug-selected multidrug resistant KB-V1 cells. Potency, µM (highest dose often 46.1 µM), most hits filed as cytotoxic. 400,000 compounds, 3.4% hits. KB-V1 MDR cells viability, CellTiter-Glo, 72 h; note: % is set by controls: 0 for no effect and ±100 for the full control effect; nearly all actives have a fitted effect of over 60% in size
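Cells of the MDR subline KB-V1 are plated, dosed with compound at multiple concentrations, and incubated 72 h at 37 degrees C; CellTiter-Glo is then added and luminescence read after 10 min.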
SW480 rereplic = inducers of DNA re-replication in SW480 colon cancer cells; SW480 DNA re-replication, Hoechst DNA content imaging, 48 h; 340,000 compounds, 1.8% hits; Potency, µM (top dose mostly 46.1 µM), inactives show top-dose re-replication activation, most hits filed as activators; note: % of control where 0% means no effect; nearly all actives have a fitted effect of over 55% in size
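Image-based read-out: total Hoechst fluorescence of nuclei (405 nm excitation, 500-530 nm emission), with hits raising the fraction of high-intensity nuclei. SW480 colon cells incubated 48 hr with compounds at 37 C.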
PTAP TSG101 blk = blocks PTAP/TSG101 interaction to inhibit HIV-1 budding; AID 493005; Q99816; Fluorescence polarization, FITC-PTAP peptide / Tsg101 binding; 340,000 tested, under 10 active; Potency, µM (highest dose often 115 µM), inactives show at the highest dose activity change, negative = inhibition, actives largely listed as inhibitors; active = well fitted inhibition curve with a large enough effect in the main read-out, with a control signal flat, not every such curve was filed as active; inconclusive = small, poorly fitted or top-dose-only effect, or effect the other way, or a change in a side signal; inactive = no such curve, though single readings can be large or run the other way; note: % of control where 0% means no effect
Target sequence (Q99816 whole entry, looked up): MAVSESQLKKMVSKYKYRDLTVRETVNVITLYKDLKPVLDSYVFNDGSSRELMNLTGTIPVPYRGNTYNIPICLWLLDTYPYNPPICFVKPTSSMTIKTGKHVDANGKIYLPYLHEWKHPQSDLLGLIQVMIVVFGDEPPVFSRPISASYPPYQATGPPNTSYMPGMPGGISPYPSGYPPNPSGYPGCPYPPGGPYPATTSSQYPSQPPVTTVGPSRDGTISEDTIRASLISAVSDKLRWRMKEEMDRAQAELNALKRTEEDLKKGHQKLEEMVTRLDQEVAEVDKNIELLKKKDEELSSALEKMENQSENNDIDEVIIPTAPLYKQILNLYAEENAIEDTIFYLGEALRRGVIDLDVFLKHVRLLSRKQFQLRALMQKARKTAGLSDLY
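Steps: Tsg101 binding domain dispensed (10 uM final), compounds pinned in DMSO, FITC-labeled PTAP-motif peptide added (50 nM final); after 20 min binding at room temperature, polarization measured.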
RGS4 inhibitor = inhibitors of human regulator of G protein signaling 4 | P49798 | Transcreener GDP fluorescence polarization, RGS4-accelerated GTP hydrolysis | Potency, µM (titrated, usually from 114 µM), for inactives: at the top dose activity change, negative = inhibition, most hits filed as inhibitors | 390,000 compounds, 0.039% hits | AID 504845; note: % is set by controls: 0 for no effect and ±100 for the full control effect; nearly all actives have a fitted effect of over 75% in size
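MLSMR compounds (23 nl, pin-transferred) preincubated 10 min at room temperature with a 500nM (2x) first reagent, then RGS4 at 900nM (2x) plus Transcreener GDP mix added; fluorescence polarization (620/688 nm) read before and after 90 min at 30 °C.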
MCF10A rerep = induces DNA re-replication in MCF 10a normal breast cells | MCF 10A DNA re-replication, Hoechst nuclear intensity, 48 h | Potency, µM (titrated, usually from 46.1 µM), inactives show at the top dose activity, positive = re-replication, most hits filed as activators | 350,000 compounds, 2.9% hits | AID 624296; note: % of control where 0% means no effect; nearly all actives have a fitted effect of over 50% in size
* = called active by the depositor; i = inactive; ? = inconclusive; . = no result shown; [ ] = dose if it differs, or a comment. Compounds with a hit are over-represented: about 6.6% of the library has one in this group of screens. Unless noted, calls come from the whole dose curve; as a rule, active = well fitted curve in the direction sought with a large enough effect; inconclusive = small, poorly fitted or top-dose-only effect, or another doubt; inactive = no such curve, though single readings can be large; an effect the other way counts as inactive or inconclusive. Potency is the fitted concentration of half-maximal effect.

SMILES	KB-3-1 tox	KB-V1 cytotox	SW480 rereplic	PTAP TSG101 blk	RGS4 inhibitor	MCF10A rerep
O=C(NCCCCCCNC(=O)c1ccc(Br)s1)c1ccc(Br)s1	?	3.3µM*	-3%	-3%	-12%	19%
Cn1c(SCc2c(Cl)cccc2Cl)nnc1-c1ccc2nonc2c1	i	i	12%	-2%	2%	?
OCCNc1nc(N2CCN(c3ccccc3)CC2)nc2ccccc12	i	i	1%	-3%	-7%	7.3µM*
CC(C)N1C(=O)/C(=C/c2nc3ccccc3c(=O)n2-c2ccccc2)c2ccccc21	?	?	?	-1%	-15%	16µM*
Cc1ccc(Nc2nc3ccccc3nc2Nc2c(C)n(C)n(-c3ccccc3)c2=O)cc1	i	?	-4%	-7%	12%	1.8µM*
COc1cccc(-c2cc(C(F)(F)F)nc(NCc3ccco3)n2)c1	i	?	26%	-3%	?	?
COc1ccc(OC)c(NC(=O)c2[nH]c(C)c(C(C)=O)c2C)c1	i	16µM*	-12%	-1%	-20%	24%
CCOc1cc(CN2CCCCC2)ccc1OC	i	i	-8%	-4%	-7%	3%
NS(=O)(=O)c1ccc(N2N=C(c3ccccc3)CC2c2ccccc2)cc1 (configuration not stated)	?	?	13µM*	2%	-38%	8.2µM*
CC1(C)CC(NC(=O)c2cc(Cl)ccc2Cl)CC(C)(C)N1	i	i	9.2µM*	-3%	-21%	2%
Cc1c(NS(=O)(=O)c2ccc3c(c2)OCCO3)cccc1-c1nc2cccnc2s1	?	i	0%	1%	-17%	1%
CCOc1cc(-c2nc(C)c(C(C)=O)n2O)ccc1OCC(=O)Nc1cccc(C)c1	i	?	-2%	-2%	-13%	1%
CC(C)(C)OC(=O)N1CCc2onc(-c3ccc(Cl)cc3)c2C1=O	i	i	.	.	.	.
CCc1ccc(NC(=O)c2sc3nc(C)nc(N4CCN(c5ccccn5)CC4)c3c2C)cc1	i	?	17%	-3%	-21%	?
O=C(NC1CCCCC1)c1ccc(CSc2nc3ccncc3n2Cc2cccc(F)c2)cc1	i	i	.	.	-13%	.
CCOC(=O)N1CCN(C(=O)c2ccc(Oc3ccc([N+](=O)[O-])cc3)cc2)CC1	i	7.3µM*	3%	-2%	-5%	-2%
Cc1cc(C)cc(NC(=S)NCCSc2ccc(Cl)cc2)c1	i	i	0%	-2%	-5%	21µM*
Cn1cnc2c(=O)oc3ccc(S(=O)(=O)N4CCN(c5cccc(C(F)(F)F)c5)CC4)cc3c21	.	.	.	.	3%	.
COc1ccc(C(C)=NNc2ccc([N+](=O)[O-])cc2S(=O)(=O)Nc2ccccc2C(=O)O)c(OC)c1	i	i	?	-4%	3%	9.2µM*
O=C(c1ccc(CS(=O)c2ccccc2Cl)o1)N1CCN(c2ccccn2)CC1 (configuration not stated)	7.3µM*	?	-2%	0%	?	14%
COC(=O)c1ccc(NC(=O)CC2C(=O)N(c3cccc(OC)c3)C(=O)N2Cc2ccco2)cc1 (configuration not stated)	.	.	.	.	16%	.
COc1ccc(Cl)cc1NC(=O)CSC1=Nc2ccccc2C2=NC(CC(=O)NCc3ccc4c(c3)OCO4)C(=O)N12 (configuration not stated)	i	i	.	.	-15%	.
CCOC(=O)C1CCN(c2nc3c(S(=O)(=O)c4ccccc4)nnn3c3ccc(Cl)cc23)CC1	i	i	.	.	-3%	.
COc1ccc(N2CCN(C(=O)c3nn(-c4ccc(C)cc4)c(=O)n(C)c3=O)CC2)cc1	i	i	.	.	0%	.
O=C(/C=C/c1ccccc1O)c1ccco1	?	?	?	-2%	-25%	15µM*
CC[n+]1c(/C=C2\Sc3ccccc3N2C)ccc2cccc(C)c21	0.46µM*	16µM*	-10%	19%	-13%	-6%
